Here are results for 92 molecules from ChEMBL document CHEMBL1201862, “PubChem BioAssay data set” (2004).

Out of some 400,000 compounds screened, about 2,100 (0.53%) were called active. About 14% were inconclusive and are not listed. No rule for the calls is given here. The list comes from a sample in which actives are over-represented; it also holds similar structures and randomly drawn compounds.

Sequence of Ataxin-2 (Homo sapiens) (Q99700 whole entry): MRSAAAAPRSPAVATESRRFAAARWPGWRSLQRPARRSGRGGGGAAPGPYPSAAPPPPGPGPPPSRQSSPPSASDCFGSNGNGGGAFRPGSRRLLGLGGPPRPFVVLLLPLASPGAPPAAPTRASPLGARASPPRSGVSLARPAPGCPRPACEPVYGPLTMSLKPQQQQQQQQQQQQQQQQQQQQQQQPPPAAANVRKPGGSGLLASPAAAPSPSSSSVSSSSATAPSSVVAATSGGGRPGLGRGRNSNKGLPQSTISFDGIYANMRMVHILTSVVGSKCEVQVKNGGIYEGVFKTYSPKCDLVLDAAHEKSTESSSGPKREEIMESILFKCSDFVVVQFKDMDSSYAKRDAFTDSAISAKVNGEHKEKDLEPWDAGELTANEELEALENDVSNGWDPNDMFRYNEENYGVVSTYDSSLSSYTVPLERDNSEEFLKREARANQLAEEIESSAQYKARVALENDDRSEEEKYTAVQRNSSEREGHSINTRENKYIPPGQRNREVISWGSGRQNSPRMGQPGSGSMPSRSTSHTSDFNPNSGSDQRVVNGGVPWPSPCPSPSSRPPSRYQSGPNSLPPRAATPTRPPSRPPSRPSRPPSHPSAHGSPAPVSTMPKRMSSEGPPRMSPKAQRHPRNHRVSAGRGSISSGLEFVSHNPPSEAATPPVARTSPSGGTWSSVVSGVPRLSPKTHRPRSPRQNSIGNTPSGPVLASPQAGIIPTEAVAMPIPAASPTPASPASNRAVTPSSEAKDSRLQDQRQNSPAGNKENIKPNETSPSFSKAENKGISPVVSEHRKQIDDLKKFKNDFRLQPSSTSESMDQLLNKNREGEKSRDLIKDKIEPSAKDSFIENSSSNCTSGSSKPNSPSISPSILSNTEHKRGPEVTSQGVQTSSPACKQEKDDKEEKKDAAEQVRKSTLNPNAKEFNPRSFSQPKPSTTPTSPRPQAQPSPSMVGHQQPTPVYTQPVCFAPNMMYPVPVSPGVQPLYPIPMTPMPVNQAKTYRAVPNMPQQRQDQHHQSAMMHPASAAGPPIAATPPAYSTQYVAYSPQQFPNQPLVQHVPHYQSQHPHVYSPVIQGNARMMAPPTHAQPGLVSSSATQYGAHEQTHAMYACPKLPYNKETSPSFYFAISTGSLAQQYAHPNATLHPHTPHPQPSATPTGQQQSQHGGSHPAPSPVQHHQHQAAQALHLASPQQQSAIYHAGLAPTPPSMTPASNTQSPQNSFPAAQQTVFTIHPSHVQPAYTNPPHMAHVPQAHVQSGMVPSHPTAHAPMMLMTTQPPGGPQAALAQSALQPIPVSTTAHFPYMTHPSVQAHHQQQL

The test addresses Ataxin-2 (Homo sapiens) (UniProt Q99700). The experiment in a line: qHTS for Inhibitors of ATXN expression. The test is classed as functional. A general note: Quantitative high-throughput screening tests each substance at several concentrations.
In the case of `NC(=O)CC(NC(=O)c1ccc(Br)cc1)c1ccc(NC2CCCCCCC2)c([N+](=O)[O-])c1` (configuration not stated), the Potency was 31.6 µM (active).

`C=CCn1c(=N)c(C(=O)NCCCOC)cc2c(=O)n3cccc(C)c3nc21`: the Potency entry is “inactive”.

For `CCOC(=O)C(C)Sc1cnccn1` (configuration not stated), the Potency entry was “inactive”.

With `COC(=O)c1ccc(N2C(c3cc(OC)cc(OC)c3)=Cc3ccc(-c4cccnc4)cc3C2CC(=O)C2CC2)cc1` (configuration not stated), the Potency entry was “inactive”.

For the molecule `Cc1ccc(S(=O)(=O)NC(C(=O)Oc2ccc3c(C)c(Cl)c(=O)oc3c2)c2ccccc2)cc1` (configuration not stated), the Potency result is “inactive”.

With `COc1cc2c(cc1OC)CN(Cc1cc(=O)oc3c(C)c(C)ccc13)CC2`, the Potency entry was “inactive”.

For the molecule `O=C(NC(CC(=O)N1CCN(c2ccccc2)CC1)c1ccccc1)c1ccccc1` (configuration not stated), the Potency result is “inactive”.

`CC1(C)C=Cc2c(c3c(c4c(=O)c(-c5ccc(O)cc5)coc24)OC(C)(C)CC3)O1`: the Potency is 35.5 µM (active).

Consider `Cc1ccc(N2C(=O)/C(=C/Nn3cnnc3)c3ccccc3C2=O)cc1`, for which the Potency result was “inactive”.

For the molecule `Cc1cc(C)c2c(N)c(C(=O)N/N=C/c3cccs3)sc2n1`, the Potency result is “inactive”.

Take `COc1ccccc1NC(=O)c1sc2nc(C)c(C(=O)Nc3ccc(C)cc3C)c(-c3cccs3)c2c1N`: the Potency result was “inactive”.

As to `Cc1ccc2cc(CN(Cc3ccc(F)cc3)Cc3nnnn3C3CCCC3)c(O)nc2c1`, the Potency is 39.8 µM (active).

With `CCCCN1C(=O)C2Cc3c([nH]c4ccccc34)CN2C1=S` (configuration not stated), the Potency entry is “inactive”.

With `CCNc1nc(SCC(N)=O)nc2sc3c(c12)CCN(C)C3`, the Potency result is “inactive”.

As for `O=c1c(Cl)c(Cl)cnn1Cc1ccc(F)cc1`, the Potency was 39.8 µM (active).

On to `CC(C)(C)c1nc2ccccc2c2nnc(SCC(=O)Nc3nc4ccccc4s3)n12`, for which the Potency is 35.5 µM (active).

Take `Cc1nc2c(-c3ccc(Cl)cc3)cnn2c2c1CCC2`: the Potency result was “inactive”.

`CCOC(=O)COc1cccc2c(=O)n(CC(=O)N3CCC(C)CC3)ccc12`: the Potency entry is “inactive”.

Take `COc1cccc(/C=N/n2c(SC)nnc2-c2ccccc2)c1O`: the Potency entry was “inactive”.

As for `CCc1ccc2c(CN3CCc4cc(OC)c(OC)cc4C3)cc(=O)oc2c1`, the Potency entry is “inactive”.

For `CCCCOCCCNC(=O)C[C@@H]1C[C@@]2(C(=O)OC)CCCCC=C2N(Cc2ccc(Cl)cc2Cl)C1=O`, the Potency is 39.8 µM (active).

Consider `CC(C)(C)OC[C@H](NC(=O)c1[nH]cnc1C(=O)Nc1ccccc1F)C(=O)OC(C)(C)C`, for which the Potency is 35.5 µM (active).

Turning to `CCN(CC)c1ccc(C(=O)OCC(=O)N(C(C)C)C(C)C)cc1`, the Potency result is “inactive”.

With `CCc1ccc(CNCc2c(C(=O)O)n(Cc3ccc(C)cc3)c3cc(C)ccc23)cc1`, the Potency is 31.6 µM (active).

On to `Cc1cc(C)cc(NC2=C(c3ccccc3)C(=O)c3ccccc32)c1`, for which the Potency is 20 µM (active).

On to `CCOC(=O)c1cc2c(=O)n3ccccc3nc2n(C)/c1=N\C(=O)c1c(-c2c(F)cccc2Cl)noc1C`, for which the Potency result was “inactive”.

For the molecule `Cc1c(C=O)c(C=O)c(C)n1Cc1ccccc1`, the Potency was 35.5 µM (active).

Regarding `N#CC(Sc1ccccn1)c1ccc(Cl)cc1` (configuration not stated), the Potency result is “inactive”.

Take `Cc1cc(/C=C2/C(=N)N3C(=NC2=O)SN=C3S(C)(=O)=O)c(C)n1-c1ccccc1`: the Potency result was “inactive”.

As to `O=C(O)c1ccc2nc(-c3ccco3)c(-c3ccco3)nc2c1`, the Potency result is “inactive”.

With `Cc1cc(/N=C/C=C2\N(C)c3ccccc3C2(C)C)n(CCC#N)n1`, the Potency was 31.6 µM (active).

As to `Cc1ccc(C(C)NC(=O)C2CCCC2)c(C)c1` (configuration not stated), the Potency result was “inactive”.

With `CC1=C(C(=O)N2CCCC(C(=O)c3cccc(C(F)(F)F)c3)C2)OCCO1` (configuration not stated), the Potency result is “inactive”.

`CC(C)Cc1ccc(C(C)C(=O)Nc2ncccn2)cc1` (configuration not stated): the Potency result is “inactive”.

Turning to `Cc1cc(C)cc(NC(=O)C2CCCN(C(=O)c3cnn(-c4ccccc4)c3-n3cccc3)C2)c1` (configuration not stated), the Potency is 20 µM (active).

Turning to `Cc1cc(N=Nc2ccc(C)c(N=Nc3cc(C)c(N)cc3N)c2)c(N)cc1N`, the Potency is 39.8 µM (active).

For `Cc1cccc(NC(=O)c2c(C)nn(-c3ccccc3)c2Cl)c1`, the Potency entry was “inactive”.

With `COc1ccc(CNCc2c(O)c(Cl)cc3c(C)c(C)c(=O)oc23)c(OC)c1`, the Potency result was “inactive”.

As for `CCOC(=O)c1cccc(Nc2nc(C(=O)OCC)nc3ccccc23)c1`, the Potency is 39.8 µM (active).

On to `COc1ccc(CN2C(=O)/C(=C\NNC(=O)c3cccnc3)c3ccccc3C2=O)cc1`, for which the Potency result was “inactive”.

`CCc1cc(S)n2c(nc3ccccc32)c1C#N`: the Potency result is “inactive”.

In the case of `COc1cc(OC)c2c(OC)cccc2n1`, the Potency result is “inactive”.

For `COc1ccc(NC(=O)COC(=O)c2[nH]nc3ccccc23)c(OC)c1`, the Potency result is “inactive”.

Take `Cc1ccc(/C=N/NC(=O)c2cc3c(s2)CCCC3)o1`: the Potency result was “inactive”.

`O=c1c2ccccc2c(-c2ccc(F)cc2)nn1-c1ccc(C(F)(F)F)cc1`: the Potency entry is “inactive”.

Consider `CC(O)CNc1nc(NCc2ccccc2)c2cnn(C)c2n1` (configuration not stated), for which the Potency entry is “inactive”.

In the case of `CCn1c(=O)cc(OCC(=O)N2CCN(c3ccc(C)cc3)C(C)C2)c2ccccc21` (configuration not stated), the Potency is 28.2 µM (active).

As to `O=C(CN1C(=O)c2ccccc2C1=O)NCc1ccc(N2CCOCC2)cc1`, the Potency entry was “inactive”.

On to `N#C/C(=C(/O)COC(=O)COc1cccc(Br)c1)c1nc2ccccc2[nH]1`, for which the Potency was 22.4 µM (active).

In the case of `CC(C)Cc1ccc(C(C)CC2=CCC(CN(C)C)C2=O)cc1` (configuration not stated), the Potency is 22.4 µM (active).

On to `O=C(Nc1cccc(-c2csc(Nc3ccc(Cl)cc3)n2)c1)c1cc([N+](=O)[O-])cc(C(F)(F)F)c1`, for which the Potency was 35.5 µM (active).

With `CC(C(=O)N1CCOCCOCCOCCOCCOCC1)N1C(=O)c2ccccc2C1=O` (configuration not stated), the Potency entry was “inactive”.

Regarding `CCCc1nc2c3ccccc3ccn2c1Cc1ccccc1`, the Potency is 22.4 µM (active).

Take `COCCCn1/c(=N/C(=O)c2ccccc2)c(C#N)cc2c(=O)n3cccc(C)c3nc21`: the Potency result was “inactive”.

Regarding `COc1cc(N2N=C(c3ccccc3)CC2c2ccccc2)c(C=O)cc1C=O` (configuration not stated), the Potency entry was “inactive”.

Turning to `N#C/C(=C\c1c(Oc2ccc(Cl)cc2)nc2ccccn2c1=O)C(=O)NC1CCS(=O)(=O)C1` (configuration not stated), the Potency entry is “inactive”.

Consider `CC1CC(C)(C)N=C(S)N1CCC(=O)N1CCN(c2ccccc2)CC1` (configuration not stated), for which the Potency entry is “inactive”.

For `O=C(NCCCN1CCCC1=O)C1CCN(S(=O)(=O)c2ccccc2)CC1`, the Potency entry was “inactive”.

For the molecule `CC1(C)OC(=O)C(/C=N\Nc2c(Cl)cc(Cl)cc2Cl)=C(O)O1`, the Potency result was “inactive”.

`CC1CN(Cc2cc(=O)oc3cc(O)ccc23)CC(C)O1` (configuration not stated): the Potency result was “inactive”.

As for `CC(Oc1ccc(Cl)cc1)C(=O)Nc1sccc1C(N)=O` (configuration not stated), the Potency entry is “inactive”.

For the molecule `Cc1cccc(COC[C@H](CC(C)C)N2CCN(C(=O)c3ccc(C(C)(C)C)cc3)CCC2=O)c1`, the Potency is 39.8 µM (active).

Consider `COc1ccc(C2CC(c3ccccc3)=NN2c2ccccc2)c(C(=O)O)c1OC` (configuration not stated), for which the Potency result was “inactive”.

For `CCOC(=O)c1sc2ncnc(N3CCN(C)CC3)c2c1C`, the Potency result is “inactive”.

Consider `O=S(=O)(Nc1cc2nc3ccccc3nc2n1Cc1ccccc1)c1ccc(Cl)cc1`, for which the Potency result was “inactive”.

Consider `COc1ccccc1CCC(=O)NNC(=O)Cn1nc(C)cc1C`, for which the Potency entry is “inactive”.

Take `O=C(O)c1ccccc1N(Cc1ccccc1)C(=O)COc1ccccc1`: the Potency entry is “inactive”.

For `CC[C@]1(c2ccccc2OC)ON(c2ccccc2C(F)(F)F)C1=O`, the Potency was 35.5 µM (active).

As to `COc1ccccc1C(CNC(=O)C1COc2ccccc2O1)N1CCCC1` (configuration not stated), the Potency result was “inactive”.

For `CCOC(=O)c1cc(C(=O)OCC)c2ccccn2c1=O`, the Potency result is “inactive”.

For the molecule `Cc1ccc(/N=C/c2nc(/C=C/c3cccc([N+](=O)[O-])c3)oc2O)cc1`, the Potency is 39.8 µM (active).

`CC(C)(C)c1ccc(C2=CC(c3ccccc3F)n3ncnc3N2)cc1` (configuration not stated): the Potency entry is “inactive”.

For `Cc1cccc(OCC2Cn3c(nc4c3c(=O)[nH]c(=O)n4C)O2)c1` (configuration not stated), the Potency result was “inactive”.

Turning to `O=C(CSc1cc(Cl)ccc1Cl)NC1CCCc2ccccc21` (configuration not stated), the Potency result was “inactive”.

In the case of `CC(=O)NCCNc1nc2c(-c3cccc(C(F)(F)F)c3)nnn2c2ccccc12`, the Potency result is “inactive”.

On to `CCOCCCNC(=O)c1ccc2nc(-c3ccc(OC)c(OC)c3)c(-c3ccc(OC)c(OC)c3)nc2c1`, for which the Potency entry is “inactive”.

For `COCC(C)n1c(SCc2ccc(C(=O)OC)cc2)nc2ccccc2c1=O` (configuration not stated), the Potency entry was “inactive”.

For the molecule `CCOC(=O)c1cc2c(=O)n3ccccc3nc2n(CC2CCCO2)/c1=N/C(=O)/C=C/c1ccccc1` (configuration not stated), the Potency entry was “inactive”.

Regarding `C=C1C(=O)OC2C1CCC(C)=CCCC1(C)OC21` (configuration not stated), the Potency is 22.4 µM (active).

In the case of `C(=C\c1nccc2c1[nH]c1ccccc12)/c1ccccc1`, the Potency result is “inactive”.

Regarding `COC(=O)CCC(=O)N1CCCC(N2CCN(c3cccc(C(F)(F)F)c3)CC2)C1` (configuration not stated), the Potency result is “inactive”.

For the molecule `Cc1cc(-c2onc3ccc(Cl)cc23)ccc1O`, the Potency result is “inactive”.

For the molecule `CCCCc1ccc(Nc2nc(O)cc(CCC)n2)cc1`, the Potency is 39.8 µM (active).

As to `C=CCn1c(NC(=O)c2ccccc2Cl)c(C#N)c2nc3ccccc3nc21`, the Potency result is “inactive”.

Turning to `COC(=O)/C(=C1/Oc2cc(C)oc(=O)c2S1)C(F)(F)F`, the Potency is 20 µM (active).

As to `CC(=O)O/N=C/c1c(NCc2ccccc2)nc2c(C)cccn2c1=O`, the Potency result is “inactive”.

Regarding `O=C(CNC(=O)OCc1ccccc1)Oc1cc2oc(=O)cc(-c3ccccc3)c2cc1Cl`, the Potency entry was “inactive”.

For the molecule `O=S(=O)(NN=C(NS(=O)(=O)c1ccccc1)c1ccccc1)c1ccccc1`, the Potency entry is “inactive”.

As to `CS(=O)(=O)c1cnc2c(-c3ccsc3)cnn2c1N`, the Potency entry was “inactive”.

Take `O=C1c2ccccc2-c2ccc(C(=O)N3CCCCC3)cc21`: the Potency result was “inactive”.

Take `Cc1cccc(N2CCN(C(S)=Nc3ccc4nc(N5CCN(C)CC5)cc(C)c4c3)CC2C)c1` (configuration not stated): the Potency is 39.8 µM (active).

For the molecule `C(=N\Nc1nc(-c2cccnc2)nc2ccccc12)/c1ccccc1`, the Potency entry is “inactive”.
